One experiment has as its system NDR2. The following applies: concentration: 1 μM, replicates: in singlicate; n = 1.
Take `Cc1cccc(Nc2nc(N[C@H]3CCNC3)ncc2C(N)=O)c1.Cl` [GSK2197149]: the “%Inh” value is listed as 0%.

Regarding `c1ccc(-c2n[nH]cc2Nc2ccnc3ccccc23)nc1` [GW694077], the “%Inh” value is 4%.

For `CN(C)Cc1ccc(-c2ccc3c(Nc4ccc(Oc5ccccn5)cc4)ccnc3c2)o1` [GW567148], the “%Inh” value came to 0%.

In the case of `CCS(=O)(=O)c1ccc(OC)c(Nc2nccc(-c3c(-c4cccc(NC(=O)c5c(F)cccc5F)c4)nn4ncccc34)n2)c1` [GSK326180], the “%Inh” value was determined as 0%.

Turning to `COc1cccc(C2=C(Nc3ccc(Cl)c(C(=O)O)c3)C(=O)NC2=O)c1` [SB-390769], the “%Inh” value is recorded as 0%.

Turning to `COc1cccc(NC(=O)NC2CCN(c3ccnc(Nc4cc(OC)c(OC)c(OC)c4)n3)C2)c1` (stereo not drawn) [GSK1379763], the “%Inh” value is given as 0%.

Consider `Cc1ccc(C)c(NC(=O)NC2CCN(c3ccnc(Nc4ccc(F)cc4)n3)C2)c1` (stereo not drawn) [GSK1379720], for which the “%Inh” value is listed as 0%.

As for `Cc1ccc(F)c(C(=O)Nc2cccc(-c3nn4ccccc4c3-c3ccnc(Nc4cccc(F)c4)n3)c2)c1F` [GSK361061], the “%Inh” value amounted to 0%.

With `Cc1occc1-c1ncc(OC[C@@H](N)Cc2c[nH]c3ccccc23)cc1-c1ccc2[nH]nc(C)c2c1.O=C(O)C(F)(F)F` [GSK682037], the “%Inh” value is on record as 0%.

Regarding `COc1ccc(Nc2nccc(N3CCC(NC(=O)Nc4cccc(OC)c4)C3)n2)cc1` (stereo not drawn) [GSK1379742], the “%Inh” value was 0%.

As for `CC(=O)N1CCN(c2ccc(Nc3nccc(-c4sc(C(C)C)nc4-c4cccc(NS(=O)(=O)c5cccc(Cl)c5)c4)n3)cn2)CC1` [GSK1660437], the “%Inh” value is recorded as 0%.

`Nc1ncnc2c1nc(-c1ccccc1)n2-c1ccccc1` [SKF-97293]: the “%Inh” value is 14%.

For `O=C(NC1CCN(c2ccnc(Nc3ccc(F)cc3)n2)C1)c1cc2ccccc2s1` (stereo not drawn) [GSK1379716], the “%Inh” value worked out at 0%.

As for `COc1cccc(C(=O)Nc2cccc(Oc3ccc4nc(NC(=O)C5CC5)cn4n3)c2)c1`, the “%Inh” value was determined as 10%.

Turning to `Cl.Cl.NCC(C(=O)Nc1cc(Br)c(-c2ccnc3[nH]ccc23)s1)c1ccccc1` (stereo not drawn) [GSK1269851], the “%Inh” value is given as 13%.

As for `Cn1cc(-c2ccc3c(c2)CCN3C(=O)Cc2cccc(Cl)c2)c2c(N)ncnc21` [GSK2606590], the “%Inh” value amounted to 0%.

In the case of `COc1cc(Nc2ncc3c(C)nc(-c4cc5ccccc5[nH]4)n3n2)cc(OC)c1OC` [GW869516], the “%Inh” value worked out at 0%.

`O=C(Nc1cccc(-c2nn3ccccc3c2-c2ccnc(Nc3cccc(F)c3)n2)c1)c1c(F)ccc(F)c1Cl` [GSK357952]: the “%Inh” value amounted to 0%.

On to `C[C@@H](Oc1cc(-n2cnc3cc(-c4ccnc(NCCS(C)(=O)=O)c4)ccc32)sc1C(N)=O)c1ccccc1Cl` [GSK907232], for which the “%Inh” value was 0%.

For the compound `COc1cccc(-c2ccc3c(NC(=O)C4CC4)n[nH]c3n2)c1` [SB-710903], the “%Inh” value came to 16%.

With `Cc1ccc(C(=O)N2CC[C@@H](O)C2)cc1-n1c(C)cc(OCc2ccc(F)cc2F)c(Br)c1=O`, the “%Inh” value is recorded as 0%.

In the case of `Cl.c1ccc(-c2ccc3c(Nc4ccc5[nH]ccc5c4)ccnc3c2)nc1` [GW440138], the “%Inh” value is 27%.

For `CCc1ccc(-c2ccc3c(c2)-c2c(cnn2C)S(=O)(=O)N3C)cc1`, the “%Inh” value is reported as 0%.

Regarding `COc1ccc(Nc2nccc(NCCNC(=O)c3cc4ccccc4s3)n2)cc1` [GSK1379896], the “%Inh” value is 0%.

Consider `Nc1ncc(-c2ccc3nccc(-c4ccncc4)c3c2)cc1S(=O)(=O)N1CCOCC1` [GSK1627798], for which the “%Inh” value came out at 0%.

For `O=C(Nc1n[nH]c2cc(-c3ccoc3)ccc12)C1CC1` [SB-738481], the “%Inh” value amounted to 0%.

Another experiment concerns NEK10. The following applies: concentration: 1 μM, replicates: in singlicate; n = 1.
As for `O=C(O)C(F)(F)F.O=C(O)C(F)(F)F.O=c1[nH]ccc2nc(N[C@@H]3CCCNC3)nc(Nc3ccc(S(=O)(=O)N4CCOCC4)cc3)c12` [GSK2177277], the “%Inh” value was found to be 93.6%.

`COc1cc(Nc2nccc(N3CCC(NC(=O)c4cc5ccccc5s4)C3)n2)cc(OC)c1OC` (stereo not drawn) [GSK1379760]: the “%Inh” value turned out to be 18%.

`CN1CCN(Cc2cccc(-c3ccc4c(Nc5ccc(Oc6ccccc6)cc5)ccnc4c3)c2)CC1` [GW578342]: the “%Inh” value came out at 0%.

As to `Fc1ccc(-c2ncn(C3CCNCC3)c2-c2ccnc(Oc3ccc(-c4ccccc4)cc3)n2)cc1` [SB-245391], the “%Inh” value was 0%.

On to `Cc1ccc(S(=O)(=O)Nc2ccc(Nc3nccc(Nc4cccc5[nH]ncc45)n3)cc2)cc1` [GSK581271], for which the “%Inh” value stood at 3%.

On to `COC(=O)Nc1nc2ccc(Oc3ccc(NC(=O)Nc4cc(C(F)(F)F)ccc4F)cc3)cc2n1C.Cl` [GW692089], for which the “%Inh” value is on record as 1%.

Take `O=C(Nc1n[nH]c2nc(-c3ccc(O)cc3)ccc12)C1CC1` [SB-710363]: the “%Inh” value worked out at 0%.

For `CNC(=O)c1ccccc1Nc1nc(Nc2ccc(N3CCOCC3)cc2)ncc1Cl.Cl` [GSK1576028], the “%Inh” value was found to be 24%.

For the compound `Cl.NC(=O)c1cccc(Nc2nccc(Nc3ccc(Oc4c(Cl)cccc4Cl)c(Cl)c3)n2)c1` [GW659009], the “%Inh” value amounted to 0%.

Take `COc1cc(Nc2nccc(-c3c(-c4cccc(NC(=O)c5c(F)cccc5F)c4)nn4ccccc34)n2)cc(OC)c1OC` [GSK323521]: the “%Inh” value is listed as 10%.

On to `Cn1cc(-c2ccc3c(c2)CCN3C(=O)Cc2cccc(F)c2)c2c(N)ncnc21` [GSK2603358], for which the “%Inh” value was 22%.

In the case of `Cc1cccc(Nc2nc(N[C@H]3CCNC3)ncc2C(N)=O)c1.Cl` [GSK2197149], the “%Inh” value is reported as 56%.

On to `c1ccc(-c2n[nH]cc2Nc2ccnc3ccccc23)nc1` [GW694077], for which the “%Inh” value is given as 95.7%.

Regarding `CN(C)Cc1ccc(-c2ccc3c(Nc4ccc(Oc5ccccn5)cc4)ccnc3c2)o1` [GW567148], the “%Inh” value came out at 13%.

On to `CCS(=O)(=O)c1ccc(OC)c(Nc2nccc(-c3c(-c4cccc(NC(=O)c5c(F)cccc5F)c4)nn4ncccc34)n2)c1` [GSK326180], for which the “%Inh” value stood at 21%.

`COc1cccc(C2=C(Nc3ccc(Cl)c(C(=O)O)c3)C(=O)NC2=O)c1` [SB-390769]: the “%Inh” value is recorded as 73%.

As for `COc1cccc(NC(=O)NC2CCN(c3ccnc(Nc4cc(OC)c(OC)c(OC)c4)n3)C2)c1` (stereo not drawn) [GSK1379763], the “%Inh” value was found to be 15%.

Take `Cc1ccc(C)c(NC(=O)NC2CCN(c3ccnc(Nc4ccc(F)cc4)n3)C2)c1` (stereo not drawn) [GSK1379720]: the “%Inh” value is 9%.

For the compound `Cc1ccc(F)c(C(=O)Nc2cccc(-c3nn4ccccc4c3-c3ccnc(Nc4cccc(F)c4)n3)c2)c1F` [GSK361061], the “%Inh” value is on record as 11%.

In the case of `Cc1occc1-c1ncc(OC[C@@H](N)Cc2c[nH]c3ccccc23)cc1-c1ccc2[nH]nc(C)c2c1.O=C(O)C(F)(F)F` [GSK682037], the “%Inh” value was 4%.

Consider `COc1ccc(Nc2nccc(N3CCC(NC(=O)Nc4cccc(OC)c4)C3)n2)cc1` (stereo not drawn) [GSK1379742], for which the “%Inh” value came out at 0%.

With `CC(=O)N1CCN(c2ccc(Nc3nccc(-c4sc(C(C)C)nc4-c4cccc(NS(=O)(=O)c5cccc(Cl)c5)c4)n3)cn2)CC1` [GSK1660437], the “%Inh” value amounted to 0%.

Turning to `Nc1ncnc2c1nc(-c1ccccc1)n2-c1ccccc1` [SKF-97293], the “%Inh” value stood at 21%.

`O=C(NC1CCN(c2ccnc(Nc3ccc(F)cc3)n2)C1)c1cc2ccccc2s1` (stereo not drawn) [GSK1379716]: the “%Inh” value was 19%.

`COc1cccc(C(=O)Nc2cccc(Oc3ccc4nc(NC(=O)C5CC5)cn4n3)c2)c1`: the “%Inh” value is reported as 0%.

As to `Cl.Cl.NCC(C(=O)Nc1cc(Br)c(-c2ccnc3[nH]ccc23)s1)c1ccccc1` (stereo not drawn) [GSK1269851], the “%Inh” value was found to be 12%.

Consider `Cn1cc(-c2ccc3c(c2)CCN3C(=O)Cc2cccc(Cl)c2)c2c(N)ncnc21` [GSK2606590], for which the “%Inh” value worked out at 18%.

For the compound `COc1cc(Nc2ncc3c(C)nc(-c4cc5ccccc5[nH]4)n3n2)cc(OC)c1OC` [GW869516], the “%Inh” value is 0%.

In the case of `O=C(Nc1cccc(-c2nn3ccccc3c2-c2ccnc(Nc3cccc(F)c3)n2)c1)c1c(F)ccc(F)c1Cl` [GSK357952], the “%Inh” value worked out at 44%.

For `C[C@@H](Oc1cc(-n2cnc3cc(-c4ccnc(NCCS(C)(=O)=O)c4)ccc32)sc1C(N)=O)c1ccccc1Cl` [GSK907232], the “%Inh” value came to 0%.

With `COc1cccc(-c2ccc3c(NC(=O)C4CC4)n[nH]c3n2)c1` [SB-710903], the “%Inh” value stood at 20%.

Take `Cc1ccc(C(=O)N2CC[C@@H](O)C2)cc1-n1c(C)cc(OCc2ccc(F)cc2F)c(Br)c1=O`: the “%Inh” value was found to be 0%.

Take `Cl.c1ccc(-c2ccc3c(Nc4ccc5[nH]ccc5c4)ccnc3c2)nc1` [GW440138]: the “%Inh” value amounted to 1%.

For the compound `CCc1ccc(-c2ccc3c(c2)-c2c(cnn2C)S(=O)(=O)N3C)cc1`, the “%Inh” value amounted to 9%.

`COc1ccc(Nc2nccc(NCCNC(=O)c3cc4ccccc4s3)n2)cc1` [GSK1379896]: the “%Inh” value is given as 0%.

Turning to `Nc1ncc(-c2ccc3nccc(-c4ccncc4)c3c2)cc1S(=O)(=O)N1CCOCC1` [GSK1627798], the “%Inh” value was 16%.

Regarding `O=C(Nc1n[nH]c2cc(-c3ccoc3)ccc12)C1CC1` [SB-738481], the “%Inh” value is 0%.

The values above are taken from article PMC5540273 (PLoS ONE, 2017).
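Note: KINOMEscan kinase panel screen.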
